Screens (PubChem BioAssay)
An excerpt weighted towards active compounds, which were near 1.4% of everything screened.
PTK2B oligo ant: antagonists of Pyk2 self-association, primary screen, Q293 cells, FERM NanoBiT luminescence, HTS; hits give low values; AID 1347419, 2020; Protein-tyrosine kinase 2-beta (Homo sapiens), Q14289; 0.83% of 99,000 active; z-score (the deposit names both 25 µM and 10 µM);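 active = Z-score of -3 or lower, scaled per plate to the spread of control and sample wells; inactive = z-score above -3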;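 also: negative z-score means lost luminescence so less FERM oligomerization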
Target sequence (Q14289 whole entry, looked up): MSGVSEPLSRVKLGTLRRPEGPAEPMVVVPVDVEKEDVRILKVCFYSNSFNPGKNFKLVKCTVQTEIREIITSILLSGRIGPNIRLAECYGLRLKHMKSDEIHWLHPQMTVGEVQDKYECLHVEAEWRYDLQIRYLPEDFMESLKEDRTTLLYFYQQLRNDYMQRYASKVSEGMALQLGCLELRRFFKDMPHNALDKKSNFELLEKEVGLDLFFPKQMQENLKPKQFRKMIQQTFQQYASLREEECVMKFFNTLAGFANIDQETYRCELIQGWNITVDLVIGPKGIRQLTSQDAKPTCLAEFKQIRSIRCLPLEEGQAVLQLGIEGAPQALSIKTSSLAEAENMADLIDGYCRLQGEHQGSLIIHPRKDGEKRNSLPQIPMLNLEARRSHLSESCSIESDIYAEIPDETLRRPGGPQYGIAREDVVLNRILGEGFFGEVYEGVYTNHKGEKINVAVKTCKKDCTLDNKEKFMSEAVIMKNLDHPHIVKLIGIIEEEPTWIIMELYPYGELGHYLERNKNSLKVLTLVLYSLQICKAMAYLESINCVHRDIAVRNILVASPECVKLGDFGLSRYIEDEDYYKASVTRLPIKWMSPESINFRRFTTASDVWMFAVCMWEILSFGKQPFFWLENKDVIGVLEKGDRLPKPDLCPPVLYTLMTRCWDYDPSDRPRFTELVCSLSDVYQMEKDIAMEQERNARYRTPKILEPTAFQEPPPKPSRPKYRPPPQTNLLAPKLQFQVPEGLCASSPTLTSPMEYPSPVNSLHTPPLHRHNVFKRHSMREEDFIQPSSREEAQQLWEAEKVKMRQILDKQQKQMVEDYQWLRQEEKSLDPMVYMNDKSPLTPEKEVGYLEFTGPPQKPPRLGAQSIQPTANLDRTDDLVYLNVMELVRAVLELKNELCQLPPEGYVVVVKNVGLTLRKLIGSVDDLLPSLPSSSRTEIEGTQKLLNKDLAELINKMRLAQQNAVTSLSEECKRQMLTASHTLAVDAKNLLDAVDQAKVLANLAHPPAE
Phagocyt inh: inhibitors of macrophage phagocytosis, primary screen, imaging, J774A.1 cells, IgG beads | J774A.1 macrophage IgG-bead phagocytosis | inhibition, % at 5 µM | 0.07% of 110,000 active | AID 1029, 2008;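 active = inhibition above the mean of the plate negative controls plus 5 SD, cut at about 13% in these data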;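 also: phagocytic index as fraction of beads internalized from green versus red external bead signal; plate controls were DMSO negative control for no effect and cytochalasin-D positive control for full effect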
IL1B cytotox: cytotoxicity in IL-1B stimulated HUVEC, primary screen, cytotoxicity control for IL-1B NFkB translocation project, imaging, Hoechst nuclear count, IL-1B stimulus | 0.41% of 94,000 active | HUVEC cell count loss | AID 845, 2007 | cell count reduction, % at 2 µM;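 active = cell count reduction more than 3 SD above the screen-wide mean, cut at about 70% in these data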;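 also: normalized per plate to untreated control cells as the no-loss baseline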
NFkB transloc inh: inhibitors of IL-1B driven NFkB p65 nuclear import, primary screen, imaging, HUVEC, IL-1B stimulus, high-content imaging. HUVEC IL-1B NFkB p65 nuclear translocation imaging. inhibition, % at 2 µM. 0.43% of 94,000 active. AID 796, 2007;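 active = inhibition above about 30% together with a positive call from visual inspection of the well image, limit read from the data; inconclusive = inhibition above a set limit but visual check negative; inactive = inhibition not above a set limit, visual check negative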;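 also: nuclear over cytoplasmic p65 intensity ratio measured by imaging; 0% = IL-1B stimulated DMSO wells and 100% = unstimulated DMSO wells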
IL1B NFkB pot: enhancers of NFkB p65 translocation in HUVEC – imaging, IL-1B stimulus, high-content imaging, primary screen; HUVEC IL-1B NFkB p65 nuclear translocation imaging; activation, % at 2 µM; 0.3% of 94,000 active;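 active = activation above 40%, about the mean plus 3 SD, also judged a hit on visual image review; inconclusive = activation above 40% but not a hit on visual review; inactive = activation not above 40% and no visual hit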;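 also: percent activation is computed from the nuclear over cytoplasmic p65 intensity ratio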
Active calls of the source: *; u = inconclusive; x = not tested or not shown.

SMILES	PTK2B oligo ant	Phagocyt inh	IL1B cytotox	NFkB transloc inh	IL1B NFkB pot
Cn1c(O)c(C=Nc2ccc(Cl)cc2)c(=O)n(C)c1=O	0.45	0.4	12.8	1.7	-1.7
Cc1ccc(CS(=O)(=O)CCC(=O)N2CCC3(CC2)OCCO3)cc1	0.14	-1.3	91.8*	-18.6	18.6
COc1ccc(OCC(=O)N2CCN(Cc3nc4cc([N+](=O)[O-])ccc4n3C)CC2)cc1	x	-13.4	x	x	x
Cc1nn(-c2ccccc2)c(Cl)c1C1C(C#N)=C(N)Oc2c1c(=O)oc1ccccc21 (configuration not stated)	-3.2*	0.9	x	x	x
OCCOCC#CCN1CCOCC1	0.02	-2.1	-6.3	19.0	-19.0
COc1ccc(Oc2cc(NC(=O)c3nn(C)cc3[N+](=O)[O-])cc([N+](=O)[O-])c2)cc1	-3.66*	-1.0	-7.3	-7.8	7.8
COc1cc(NC(=O)CN2C3CCC2CC(O)(c2cccnc2)C3)cc(OC)c1 (configuration not stated)	0.56	x	19.3	7.3	-7.3
CC(=O)c1c(C)n(CC2CCCO2)c2ccc(O)cc12 (configuration not stated)	-1.03	-0.1	13.4	9.3	-9.3
COc1ccc(-c2cc(C(F)(F)F)n3nc(C(=O)N4CCC5(CC4)OCCO5)cc3n2)cc1OC	-0.31	-0.8	88.6*	1.4	-1.4
CC(=O)c1ccc2c(c1)C1C(Cl)C(Sc3ccccc3[N+](=O)[O-])CC1C(c1ccccc1[N+](=O)[O-])N2 (configuration not stated)	-3.44*	x	-35.8	-57.8	u
Cc1ccc2c(c1)[C@@H]1CN(C)CC[C@@H]1N2C(=O)Nc1cccc(C(F)(F)F)c1	0.14	-0.5	-18.1	-1.9	1.9
Cc1ccc2c(c1)C1CN(C)CCC1N2C(=O)Nc1cccc(C(F)(F)F)c1 (configuration not stated)	0.45	x	39.7	30.4*	-30.4
CCOC(=O)c1c(-c2ccc(OC)cc2)oc2ccc(OC(=O)N(C)C)cc12	-1.46	-0.5	19.9	-4.6	4.6
CCN(CC)CCN=Cc1c(O)n(Cc2ccccc2)c(=O)[nH]c1=O	1.18	103.8*	-7.9	-10.8	10.8
CCC(=NCc1cccnc1)c1c(O)n(C2CCCCC2)c(=O)[nH]c1=O	-3.52*	-3.1	26.2	-5.9	5.9
CN1CCC(n2nccc2N)CC1	0.65	-1.2	16.1	36.4*	-36.4
O=C(c1ccccc1)c1cn(CC(=O)N2CCCc3ccccc32)c2ccccc12	-2.13	-0.9	-2.9	-20.0	20.0
CN1C(=O)C(=Cc2ccccc2Oc2ccc(Cl)cc2)C(=O)N(C)C1=O	-3.92*	0.4	17.9	0.2	-0.2
CCC(=Nc1ccc(OC)cc1OC)c1c(O)n(C2CCCCC2)c(=O)[nH]c1=O	-3.4*	2.0	-26.0	-36.4	36.4
COc1ccc(CC2C(=O)N(c3ccccc3)C(=O)N(c3ccccc3)C2=O)c(OC)c1	0.14	0.1	-8.1	-3.0	3.0
N#CC1=C(N)Oc2c(c(=O)oc3ccccc23)C1c1cccnc1 (configuration not stated)	-0.94	-2.5	x	x	x
Cc1ccc2c(c1)CC1(CN2C)C(=O)NC(=O)N(C(C)C)C1=O (configuration not stated)	-0.41	-0.6	14.4	-9.1	9.1
Cc1cccc(N2C(=O)NC(=O)/C(=C\c3cccn3-c3ccc(Cl)cc3)C2=O)c1	-3.44*	x	4.2	-5.3	5.3
O=C(Cn1cc(C(=O)c2ccccc2)c2ccccc21)NCc1ccco1	-3.24*	3.0	87.9*	93.1*	-93.1
COC(=O)C1CN(C#N)N(c2ccc(Cl)cc2)C12c1ccccc1-c1ccccc12 (configuration not stated)	-2.9	x	20.6	64.6*	-64.6
SMILES	PTK2B oligo ant	Phagocyt inh	IL1B cytotox	NFkB transloc inh	IL1B NFkB pot
CCCCn1c(O)c(C=NC2CCCCC2N)c(=O)[nH]c1=O (configuration not stated)	-1.12	0.9	83.7*	99.0*	-99.0
Cn1c(O)c(C(=N)COc2cccc(Cl)c2)c(=O)n(C)c1=O	1.39	-2.5	-14.3	12.7	-12.7
Cc1ccc2c(c1)CC1(CN2C)C(=O)NC(=O)N(CCC2=CCCCC2)C1=O (configuration not stated)	-0.28	0.0	7.1	-66.1	66.1*
Cc1ccc(CS(=O)(=O)Cc2ccc(C(=O)N3CCC4(CC3)OCCO4)o2)cc1	2.42	x	-6.5	10.2	-10.2
CC(=O)c1ccc2c(c1)C1C(Cl)C(Sc3ccccc3[N+](=O)[O-])CC1C(c1ccccc1)N2 (configuration not stated)	-1.82	-0.6	-6.0	-2.0	2.0
CCOc1ccc(C2SCC(=O)Nc3c2c(=O)[nH]n3C2CCCCCC2)cc1 (configuration not stated)	0.78	2.1	x	x	x
CCN(CC)CCCN=Cc1c(O)n(Cc2ccc(F)cc2)c(=O)[nH]c1=O	0.72	-0.7	-13.3	-9.5	9.5
